Common to all, as to assay: DAPPL (digital affinity profiling via proximity ligation, sequencing); 10 mM Tris-HCl pH 7.5, 50 mM NaCl, 1 mM DTT, 4% glycerol, room temperature, 30 min; GST-TFs on glutathione beads, 16-mer random dsDNA library, 0.1% formaldehyde crosslink after washing; high values mean tight binding
What all share (details): protein: recombinant; tags: N-terminal GST; dsDNA, one strand shown

The target of experiment [1] is T1, ERF (Homo sapiens, UniProt P50548 1-548).
T1 sequence: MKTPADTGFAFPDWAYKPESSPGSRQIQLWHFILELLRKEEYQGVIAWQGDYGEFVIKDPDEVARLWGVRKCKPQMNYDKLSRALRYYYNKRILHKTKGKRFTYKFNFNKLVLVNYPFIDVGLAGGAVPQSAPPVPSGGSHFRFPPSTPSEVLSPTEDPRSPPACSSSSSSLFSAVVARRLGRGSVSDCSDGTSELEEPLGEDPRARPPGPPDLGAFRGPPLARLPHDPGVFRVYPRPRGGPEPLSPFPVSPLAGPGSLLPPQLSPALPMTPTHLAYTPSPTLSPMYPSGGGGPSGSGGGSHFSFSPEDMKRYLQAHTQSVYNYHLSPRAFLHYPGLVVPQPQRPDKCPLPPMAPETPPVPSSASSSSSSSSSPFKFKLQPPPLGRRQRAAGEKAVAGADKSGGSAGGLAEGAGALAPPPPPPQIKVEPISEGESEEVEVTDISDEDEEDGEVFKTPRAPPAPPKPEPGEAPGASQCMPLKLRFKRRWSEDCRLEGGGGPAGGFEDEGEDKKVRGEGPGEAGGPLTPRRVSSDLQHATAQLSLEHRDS
The procedure, abridged: (§1)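 Pools were built from human transcription factors expressed in yeast as GST fusions, captured on glutathione beads and DNA-barcoded, along with a tag-only sample. Incubation with 200 nmole of a 16-mer random double-stranded DNA library lasted 30 min at room temperature in Tris/NaCl/DTT/glycerol buffer, and was followed by washing, 0.1% formaldehyde crosslinking, proximity ligation, PCR amplification and Illumina NextSeq500 sequencing. Binding signal is the quotient of each hexamer's read frequency for a factor and its frequency for the tag-only sample.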

Experiment [2] deals with T2, ETV3L (Homo sapiens, UniProt Q6ZN32 1-361).
T2 sequence: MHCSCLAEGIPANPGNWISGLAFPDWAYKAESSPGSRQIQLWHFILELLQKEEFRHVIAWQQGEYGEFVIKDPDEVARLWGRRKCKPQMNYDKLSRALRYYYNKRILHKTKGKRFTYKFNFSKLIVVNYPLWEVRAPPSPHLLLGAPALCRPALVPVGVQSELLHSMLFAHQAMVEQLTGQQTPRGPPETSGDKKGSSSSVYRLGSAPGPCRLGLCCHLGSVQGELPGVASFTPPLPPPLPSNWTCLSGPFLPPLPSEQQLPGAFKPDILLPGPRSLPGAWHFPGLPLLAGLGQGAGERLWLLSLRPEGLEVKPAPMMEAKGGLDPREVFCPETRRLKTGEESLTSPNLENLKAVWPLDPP
A digest of the protocol: as §1

The target in experiment [3] is T3, ETS2 (Homo sapiens, UniProt P15036 1-469).
T3 sequence: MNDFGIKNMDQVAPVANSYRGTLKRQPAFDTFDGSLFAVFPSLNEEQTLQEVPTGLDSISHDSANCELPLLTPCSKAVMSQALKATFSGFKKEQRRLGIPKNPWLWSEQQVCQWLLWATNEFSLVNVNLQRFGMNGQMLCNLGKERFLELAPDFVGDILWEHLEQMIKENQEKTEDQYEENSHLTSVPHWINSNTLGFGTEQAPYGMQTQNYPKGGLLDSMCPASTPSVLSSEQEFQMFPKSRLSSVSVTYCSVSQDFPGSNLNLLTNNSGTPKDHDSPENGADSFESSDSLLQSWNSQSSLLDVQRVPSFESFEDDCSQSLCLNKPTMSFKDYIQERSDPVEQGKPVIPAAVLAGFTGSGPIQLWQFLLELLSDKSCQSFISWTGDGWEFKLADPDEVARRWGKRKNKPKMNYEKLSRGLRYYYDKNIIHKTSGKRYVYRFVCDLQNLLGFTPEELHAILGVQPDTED
The procedure, abridged:
as §1

The target of experiment [4] is T4, SPDEF (Homo sapiens, UniProt O95238 1-335).
T4 sequence: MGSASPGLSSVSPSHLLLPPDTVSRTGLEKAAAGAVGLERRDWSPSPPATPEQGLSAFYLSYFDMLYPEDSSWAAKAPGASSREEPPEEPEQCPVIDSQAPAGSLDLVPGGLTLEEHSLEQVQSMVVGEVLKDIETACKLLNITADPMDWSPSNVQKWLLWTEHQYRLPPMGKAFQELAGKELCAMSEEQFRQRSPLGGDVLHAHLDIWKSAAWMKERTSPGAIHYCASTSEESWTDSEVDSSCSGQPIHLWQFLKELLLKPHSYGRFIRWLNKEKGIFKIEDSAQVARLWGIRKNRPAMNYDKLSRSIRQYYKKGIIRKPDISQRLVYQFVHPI
The procedure, abridged: as §1

Experiment [5] concerns the target T5, ETV7 (Homo sapiens, UniProt Q9Y603 1-341).
T5 sequence: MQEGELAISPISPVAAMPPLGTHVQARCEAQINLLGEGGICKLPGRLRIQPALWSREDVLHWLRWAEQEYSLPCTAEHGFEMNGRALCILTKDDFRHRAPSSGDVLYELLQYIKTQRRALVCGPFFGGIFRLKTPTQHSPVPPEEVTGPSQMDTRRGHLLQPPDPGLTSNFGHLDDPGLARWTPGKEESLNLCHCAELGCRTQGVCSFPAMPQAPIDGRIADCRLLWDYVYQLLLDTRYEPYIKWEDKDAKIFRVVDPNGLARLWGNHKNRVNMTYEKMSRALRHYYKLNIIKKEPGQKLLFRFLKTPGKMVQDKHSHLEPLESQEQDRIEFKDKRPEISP
The procedure, abridged:
as §1

In experiment [6] the target is T6, ELF5 (Homo sapiens, UniProt Q9UKW6-2 1-255).
T6 sequence: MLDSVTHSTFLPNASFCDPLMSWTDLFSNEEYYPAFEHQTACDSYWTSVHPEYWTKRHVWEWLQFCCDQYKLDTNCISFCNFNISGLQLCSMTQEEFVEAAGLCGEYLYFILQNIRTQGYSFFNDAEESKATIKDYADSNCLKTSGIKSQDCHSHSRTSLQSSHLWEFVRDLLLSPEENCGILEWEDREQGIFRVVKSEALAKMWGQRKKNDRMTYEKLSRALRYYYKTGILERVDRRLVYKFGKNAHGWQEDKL
The procedure, abridged: as §1

Experiment [7] deals with T7, ETV3 (Homo sapiens, UniProt P41162-2 1-143).
T7 sequence: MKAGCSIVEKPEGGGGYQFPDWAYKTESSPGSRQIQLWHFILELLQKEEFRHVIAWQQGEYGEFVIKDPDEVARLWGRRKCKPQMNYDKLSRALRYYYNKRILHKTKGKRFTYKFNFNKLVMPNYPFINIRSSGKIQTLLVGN
The procedure, abridged:
as §1

In experiment [8] the target is ETV6 (Homo sapiens, UniProt P41212 1-452). A digest of the protocol:
as §1

This passage reports binding signal results from publication PMC7862700, “An all-to-all approach to the identification of sequence-specific readers for epigenetic DNA modifications on cytosine”.

Chain of ETV6 (P41212 whole entry): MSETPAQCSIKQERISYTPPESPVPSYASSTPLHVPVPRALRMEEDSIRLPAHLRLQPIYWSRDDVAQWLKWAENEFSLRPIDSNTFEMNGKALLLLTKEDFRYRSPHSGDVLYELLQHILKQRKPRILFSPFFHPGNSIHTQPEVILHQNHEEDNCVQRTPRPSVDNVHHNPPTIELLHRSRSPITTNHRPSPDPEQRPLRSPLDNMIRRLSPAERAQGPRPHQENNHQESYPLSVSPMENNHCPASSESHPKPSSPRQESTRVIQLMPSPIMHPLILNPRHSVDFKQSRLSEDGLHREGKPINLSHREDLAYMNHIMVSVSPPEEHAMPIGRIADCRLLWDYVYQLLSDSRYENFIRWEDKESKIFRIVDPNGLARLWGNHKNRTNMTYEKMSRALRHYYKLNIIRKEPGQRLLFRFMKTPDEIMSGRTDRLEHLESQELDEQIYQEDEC

For the sequence ACTATC, the binding signal in experiment [1] is 1.21 fold enrichment (6-mer frequency, TF over GST control); in experiment [2] it was 1.15 fold enrichment (6-mer frequency, TF over GST control); in experiment [3], 1.19 fold enrichment (6-mer frequency, TF over GST control); in experiment [4] it was 1.18 fold enrichment (6-mer frequency, TF over GST control); in experiment [5], 1.19 fold enrichment (6-mer frequency, TF over GST control); in experiment [6] it was 1.13 fold enrichment (6-mer frequency, TF over GST control). Moreover, the binding signal in experiment [7] is 1.13 fold enrichment (6-mer frequency, TF over GST control); in experiment [8] it was 1.1 fold enrichment (6-mer frequency, TF over GST control).
With CTCTTA, the binding signal in experiment [1] is 1.45 fold enrichment (6-mer frequency, TF over GST control); in experiment [2], 1.5 fold enrichment (6-mer frequency, TF over GST control); in experiment [3], 1.33 fold enrichment (6-mer frequency, TF over GST control); in experiment [4], 1.24 fold enrichment (6-mer frequency, TF over GST control); in experiment [5], 1.28 fold enrichment (6-mer frequency, TF over GST control); in experiment [6], 1.31 fold enrichment (6-mer frequency, TF over GST control). The binding signal in experiment [7] is 1.38 fold enrichment (6-mer frequency, TF over GST control); in experiment [8] it was 1.39 fold enrichment (6-mer frequency, TF over GST control).
For the sequence AACACT, the binding signal in experiment [1] was 1.21 fold enrichment (6-mer frequency, TF over GST control); in experiment [2], 1.3 fold enrichment (6-mer frequency, TF over GST control); in experiment [3], 1.37 fold enrichment (6-mer frequency, TF over GST control); in experiment [4], 1.22 fold enrichment (6-mer frequency, TF over GST control); in experiment [5] it was 1.32 fold enrichment (6-mer frequency, TF over GST control); in experiment [6] it was 1.34 fold enrichment (6-mer frequency, TF over GST control). In addition, the binding signal was 1.29 fold enrichment (6-mer frequency, TF over GST control) in experiment [7] and 1.4 fold enrichment (6-mer frequency, TF over GST control) in experiment [8].
Regarding ATTATT, the binding signal in experiment [1] was 1.11 fold enrichment (6-mer frequency, TF over GST control); in experiment [2], 1.17 fold enrichment (6-mer frequency, TF over GST control); in experiment [3] it was 1.16 fold enrichment (6-mer frequency, TF over GST control); in experiment [4], 1.11 fold enrichment (6-mer frequency, TF over GST control); in experiment [5], 1.25 fold enrichment (6-mer frequency, TF over GST control); in experiment [6] it was 1.15 fold enrichment (6-mer frequency, TF over GST control). The binding signal in experiment [7] is 1.18 fold enrichment (6-mer frequency, TF over GST control); in experiment [8] it was 1.13 fold enrichment (6-mer frequency, TF over GST control).
As for CCCGCT, the binding signal is 1.37 fold enrichment (6-mer frequency, TF over GST control) in experiment [1]; 1.47 fold enrichment (6-mer frequency, TF over GST control) in experiment [2]; 1.22 fold enrichment (6-mer frequency, TF over GST control) in experiment [3]; 1.32 fold enrichment (6-mer frequency, TF over GST control) in experiment [4]; 1.36 fold enrichment (6-mer frequency, TF over GST control) in experiment [5]; 1.39 fold enrichment (6-mer frequency, TF over GST control) in experiment [6]. Further, the binding signal in experiment [7] is 1.36 fold enrichment (6-mer frequency, TF over GST control); in experiment [8], 1.38 fold enrichment (6-mer frequency, TF over GST control).
Regarding TTCTCC, the binding signal in experiment [1] was 1.53 fold enrichment (6-mer frequency, TF over GST control); in experiment [2] it was 1.58 fold enrichment (6-mer frequency, TF over GST control); in experiment [3], 1.53 fold enrichment (6-mer frequency, TF over GST control); in experiment [4], 1.52 fold enrichment (6-mer frequency, TF over GST control); in experiment [5], 1.46 fold enrichment (6-mer frequency, TF over GST control); in experiment [6], 1.51 fold enrichment (6-mer frequency, TF over GST control). Further, the binding signal in experiment [7] was 1.5 fold enrichment (6-mer frequency, TF over GST control); in experiment [8], 1.48 fold enrichment (6-mer frequency, TF over GST control).
For GAAAAT, the binding signal is 1.18 fold enrichment (6-mer frequency, TF over GST control) in experiment [1]; 1.15 fold enrichment (6-mer frequency, TF over GST control) in experiment [2]; 1.13 fold enrichment (6-mer frequency, TF over GST control) in experiment [3]; 1.05 fold enrichment (6-mer frequency, TF over GST control) in experiment [4]; 1.2 fold enrichment (6-mer frequency, TF over GST control) in experiment [5]; 1.17 fold enrichment (6-mer frequency, TF over GST control) in experiment [6]. The binding signal in experiment [7] is 1.07 fold enrichment (6-mer frequency, TF over GST control); in experiment [8] it was 1.19 fold enrichment (6-mer frequency, TF over GST control).
Take CGACTC: the binding signal is 1.59 fold enrichment (6-mer frequency, TF over GST control) in experiment [1]; 1.36 fold enrichment (6-mer frequency, TF over GST control) in experiment [2]; 1.38 fold enrichment (6-mer frequency, TF over GST control) in experiment [3]; 1.29 fold enrichment (6-mer frequency, TF over GST control) in experiment [4]; 1.29 fold enrichment (6-mer frequency, TF over GST control) in experiment [5]; 1.33 fold enrichment (6-mer frequency, TF over GST control) in experiment [6]. For the same sequence, the binding signal in experiment [7] was 1.29 fold enrichment (6-mer frequency, TF over GST control); in experiment [8] it was 1.38 fold enrichment (6-mer frequency, TF over GST control).
